Among the data in ChEMBL document CHEMBL2218924, “A broad activity screen in support of a chemogenomic map for kinase signalling research and drug discovery” (Biochem J, 2013) are residual activity values, retold here.

In general, residual activity refers to the signal under treatment as a percentage of the control signal.

The target of experiment [1] is T1, Serine/threonine-protein kinase TBK1 (Homo sapiens) (UniProt Q9UHD2).
T1 sequence (whole entry): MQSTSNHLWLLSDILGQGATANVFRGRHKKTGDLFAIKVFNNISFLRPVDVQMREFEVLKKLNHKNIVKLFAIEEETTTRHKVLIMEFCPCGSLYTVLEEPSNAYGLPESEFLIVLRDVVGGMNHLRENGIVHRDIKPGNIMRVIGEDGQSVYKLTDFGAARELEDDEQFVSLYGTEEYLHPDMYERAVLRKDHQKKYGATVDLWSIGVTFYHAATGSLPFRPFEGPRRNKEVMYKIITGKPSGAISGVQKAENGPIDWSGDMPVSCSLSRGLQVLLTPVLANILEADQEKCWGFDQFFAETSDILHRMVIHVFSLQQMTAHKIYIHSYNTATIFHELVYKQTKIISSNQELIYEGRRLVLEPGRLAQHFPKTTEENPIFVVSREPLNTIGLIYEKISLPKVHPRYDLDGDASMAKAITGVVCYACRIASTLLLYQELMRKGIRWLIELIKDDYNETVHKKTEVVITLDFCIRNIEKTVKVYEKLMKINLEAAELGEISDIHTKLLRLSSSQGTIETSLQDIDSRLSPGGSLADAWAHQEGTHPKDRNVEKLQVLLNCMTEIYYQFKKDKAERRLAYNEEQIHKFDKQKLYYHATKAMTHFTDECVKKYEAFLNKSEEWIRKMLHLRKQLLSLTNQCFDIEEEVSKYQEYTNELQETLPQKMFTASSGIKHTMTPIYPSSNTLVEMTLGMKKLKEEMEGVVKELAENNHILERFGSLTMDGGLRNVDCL
The conditions noted are these: at 1 µM.

Experiment [2] deals with T1, Serine/threonine-protein kinase TBK1 (Homo sapiens). Conditions: at 10 µM.
Experiment [3] deals with T2, TGF-beta receptor type-1 (Homo sapiens) (UniProt P36897).
T2 sequence (whole entry): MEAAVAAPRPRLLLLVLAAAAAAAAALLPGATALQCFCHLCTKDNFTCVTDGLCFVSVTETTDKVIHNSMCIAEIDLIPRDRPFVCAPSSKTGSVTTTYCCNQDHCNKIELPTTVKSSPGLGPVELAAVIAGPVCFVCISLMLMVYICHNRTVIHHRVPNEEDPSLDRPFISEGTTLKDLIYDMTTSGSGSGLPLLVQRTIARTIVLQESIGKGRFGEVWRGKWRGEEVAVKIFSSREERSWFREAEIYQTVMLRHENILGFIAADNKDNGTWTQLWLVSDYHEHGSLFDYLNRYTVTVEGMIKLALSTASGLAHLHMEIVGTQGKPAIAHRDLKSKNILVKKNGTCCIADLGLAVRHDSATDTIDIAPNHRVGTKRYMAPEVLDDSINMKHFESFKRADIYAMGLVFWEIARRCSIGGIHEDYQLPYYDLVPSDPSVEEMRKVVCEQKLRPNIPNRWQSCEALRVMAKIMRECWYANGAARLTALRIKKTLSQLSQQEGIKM
Conditions: at 1 µM.

The target in experiment [4] is T2, TGF-beta receptor type-1 (Homo sapiens). The conditions noted are these: at 10 µM.
Experiment [5] has as its target Insulin-like growth factor 1 receptor (Homo sapiens) (UniProt P08069). The conditions noted are these: at 1 µM.
Experiment [6] shares this target. Conditions: at 10 µM.
Experiment [7] deals with T3, Inhibitor of nuclear factor kappa-B kinase subunit alpha (Homo sapiens) (UniProt O15111).
T3 sequence (whole entry): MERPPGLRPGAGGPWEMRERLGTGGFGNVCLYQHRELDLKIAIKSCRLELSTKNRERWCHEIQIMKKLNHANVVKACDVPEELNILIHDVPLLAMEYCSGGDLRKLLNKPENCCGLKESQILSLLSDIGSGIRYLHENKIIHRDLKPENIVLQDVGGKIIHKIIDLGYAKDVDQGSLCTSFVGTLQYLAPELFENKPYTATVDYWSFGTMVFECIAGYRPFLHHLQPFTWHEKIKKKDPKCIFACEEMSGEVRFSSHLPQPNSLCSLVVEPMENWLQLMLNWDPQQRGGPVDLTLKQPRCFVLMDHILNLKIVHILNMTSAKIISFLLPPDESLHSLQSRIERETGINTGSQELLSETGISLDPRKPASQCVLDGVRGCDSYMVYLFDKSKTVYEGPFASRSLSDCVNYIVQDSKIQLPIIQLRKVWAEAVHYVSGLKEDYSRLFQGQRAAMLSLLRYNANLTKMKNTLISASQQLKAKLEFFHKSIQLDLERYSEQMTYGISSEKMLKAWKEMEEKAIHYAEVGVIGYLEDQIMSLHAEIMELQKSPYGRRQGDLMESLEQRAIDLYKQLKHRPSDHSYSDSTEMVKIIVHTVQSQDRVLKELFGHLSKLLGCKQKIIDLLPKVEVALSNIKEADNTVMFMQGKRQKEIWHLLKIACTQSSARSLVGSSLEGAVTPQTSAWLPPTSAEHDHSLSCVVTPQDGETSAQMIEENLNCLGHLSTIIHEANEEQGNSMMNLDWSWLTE
Conditions: at 1 µM.

Experiment [8] deals with T3, Inhibitor of nuclear factor kappa-B kinase subunit alpha (Homo sapiens). Conditions: at 10 µM.
In experiment [9] the target is T4, Inhibitor of nuclear factor kappa-B kinase subunit beta (Homo sapiens) (UniProt O14920).
T4 sequence (whole entry): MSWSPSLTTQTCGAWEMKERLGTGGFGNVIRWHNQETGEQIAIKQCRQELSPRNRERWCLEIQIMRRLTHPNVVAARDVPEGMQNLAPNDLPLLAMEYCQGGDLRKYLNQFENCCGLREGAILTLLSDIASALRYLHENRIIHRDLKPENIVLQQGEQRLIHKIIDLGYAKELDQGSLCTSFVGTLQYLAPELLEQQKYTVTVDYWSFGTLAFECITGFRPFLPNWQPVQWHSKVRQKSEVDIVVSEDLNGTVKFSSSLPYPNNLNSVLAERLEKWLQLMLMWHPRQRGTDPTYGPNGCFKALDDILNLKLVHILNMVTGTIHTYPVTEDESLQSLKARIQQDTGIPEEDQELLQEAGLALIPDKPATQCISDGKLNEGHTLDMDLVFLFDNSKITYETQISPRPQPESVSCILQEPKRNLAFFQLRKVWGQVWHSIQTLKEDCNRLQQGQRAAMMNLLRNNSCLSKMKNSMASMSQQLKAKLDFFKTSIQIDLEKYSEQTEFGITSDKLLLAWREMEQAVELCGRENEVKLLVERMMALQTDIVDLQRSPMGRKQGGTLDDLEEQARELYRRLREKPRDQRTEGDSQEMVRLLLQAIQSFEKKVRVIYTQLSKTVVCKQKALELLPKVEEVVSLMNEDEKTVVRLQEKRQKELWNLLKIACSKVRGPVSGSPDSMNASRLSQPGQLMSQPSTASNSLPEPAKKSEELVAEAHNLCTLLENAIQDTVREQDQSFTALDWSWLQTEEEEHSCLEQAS
The conditions noted are these: at 10 µM.

Experiment [10] has as its target Insulin receptor (Homo sapiens) (UniProt P06213). The conditions noted are these: at 1 µM.

Chain of Insulin-like growth factor 1 receptor (Homo sapiens) (P08069 31-736 limits assumed): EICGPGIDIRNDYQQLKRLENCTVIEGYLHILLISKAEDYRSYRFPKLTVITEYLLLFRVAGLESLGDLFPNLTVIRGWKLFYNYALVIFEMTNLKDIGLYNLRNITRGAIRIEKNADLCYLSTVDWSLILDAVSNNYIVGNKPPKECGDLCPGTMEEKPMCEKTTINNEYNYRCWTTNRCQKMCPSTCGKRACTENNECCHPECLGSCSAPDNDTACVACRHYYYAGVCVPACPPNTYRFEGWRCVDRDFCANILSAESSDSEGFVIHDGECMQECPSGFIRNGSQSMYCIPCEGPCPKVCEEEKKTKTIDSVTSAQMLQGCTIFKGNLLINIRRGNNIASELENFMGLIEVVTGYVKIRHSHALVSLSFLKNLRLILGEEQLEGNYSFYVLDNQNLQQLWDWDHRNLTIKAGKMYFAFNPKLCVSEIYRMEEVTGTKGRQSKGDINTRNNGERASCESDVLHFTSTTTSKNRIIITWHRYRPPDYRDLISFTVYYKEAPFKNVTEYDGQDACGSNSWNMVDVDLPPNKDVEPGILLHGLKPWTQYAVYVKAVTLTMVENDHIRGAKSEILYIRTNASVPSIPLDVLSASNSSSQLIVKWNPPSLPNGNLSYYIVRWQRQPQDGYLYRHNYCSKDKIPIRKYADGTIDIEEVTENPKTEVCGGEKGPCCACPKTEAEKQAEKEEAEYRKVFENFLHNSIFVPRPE
Chain of Insulin-like growth factor 1 receptor (Homo sapiens) (P08069 741-1367 limits assumed): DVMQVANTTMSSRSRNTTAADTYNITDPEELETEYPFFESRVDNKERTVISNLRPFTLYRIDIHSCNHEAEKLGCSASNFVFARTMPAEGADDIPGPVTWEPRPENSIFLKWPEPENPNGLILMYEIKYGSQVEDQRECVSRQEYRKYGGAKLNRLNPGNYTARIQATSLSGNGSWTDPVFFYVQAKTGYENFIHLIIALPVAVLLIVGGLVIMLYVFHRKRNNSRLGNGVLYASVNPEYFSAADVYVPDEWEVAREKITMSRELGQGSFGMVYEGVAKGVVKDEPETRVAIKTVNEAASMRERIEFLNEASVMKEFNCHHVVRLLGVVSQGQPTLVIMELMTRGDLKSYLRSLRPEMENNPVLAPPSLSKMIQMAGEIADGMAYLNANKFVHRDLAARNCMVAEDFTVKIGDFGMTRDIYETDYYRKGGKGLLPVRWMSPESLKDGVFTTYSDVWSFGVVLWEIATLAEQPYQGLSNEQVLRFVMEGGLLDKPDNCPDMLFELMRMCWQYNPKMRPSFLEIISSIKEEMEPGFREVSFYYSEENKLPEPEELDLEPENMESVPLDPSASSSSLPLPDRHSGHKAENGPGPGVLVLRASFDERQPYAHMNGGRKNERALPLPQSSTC
Chain of Insulin receptor (Homo sapiens) (P06213 28-758 limits assumed): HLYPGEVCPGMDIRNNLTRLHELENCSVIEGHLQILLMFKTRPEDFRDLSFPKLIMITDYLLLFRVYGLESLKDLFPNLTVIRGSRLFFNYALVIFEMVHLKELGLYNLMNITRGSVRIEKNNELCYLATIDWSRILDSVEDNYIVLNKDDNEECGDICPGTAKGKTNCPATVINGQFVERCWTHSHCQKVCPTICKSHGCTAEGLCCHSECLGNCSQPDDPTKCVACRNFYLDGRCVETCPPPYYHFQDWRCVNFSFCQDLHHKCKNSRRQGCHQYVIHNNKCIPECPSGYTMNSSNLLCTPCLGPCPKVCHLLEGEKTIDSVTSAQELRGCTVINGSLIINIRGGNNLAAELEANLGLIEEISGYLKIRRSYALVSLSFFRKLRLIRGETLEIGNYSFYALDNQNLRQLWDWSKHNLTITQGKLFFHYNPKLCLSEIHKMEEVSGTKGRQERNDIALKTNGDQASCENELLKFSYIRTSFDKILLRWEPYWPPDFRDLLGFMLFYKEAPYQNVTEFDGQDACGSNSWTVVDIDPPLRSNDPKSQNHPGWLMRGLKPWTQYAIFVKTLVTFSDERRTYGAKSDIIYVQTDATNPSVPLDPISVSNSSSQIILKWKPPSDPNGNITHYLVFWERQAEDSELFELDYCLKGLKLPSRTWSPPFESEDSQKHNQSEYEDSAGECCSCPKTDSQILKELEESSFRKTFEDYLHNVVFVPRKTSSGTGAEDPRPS
Chain of Insulin receptor (Homo sapiens) (P06213 763-1382 limits assumed): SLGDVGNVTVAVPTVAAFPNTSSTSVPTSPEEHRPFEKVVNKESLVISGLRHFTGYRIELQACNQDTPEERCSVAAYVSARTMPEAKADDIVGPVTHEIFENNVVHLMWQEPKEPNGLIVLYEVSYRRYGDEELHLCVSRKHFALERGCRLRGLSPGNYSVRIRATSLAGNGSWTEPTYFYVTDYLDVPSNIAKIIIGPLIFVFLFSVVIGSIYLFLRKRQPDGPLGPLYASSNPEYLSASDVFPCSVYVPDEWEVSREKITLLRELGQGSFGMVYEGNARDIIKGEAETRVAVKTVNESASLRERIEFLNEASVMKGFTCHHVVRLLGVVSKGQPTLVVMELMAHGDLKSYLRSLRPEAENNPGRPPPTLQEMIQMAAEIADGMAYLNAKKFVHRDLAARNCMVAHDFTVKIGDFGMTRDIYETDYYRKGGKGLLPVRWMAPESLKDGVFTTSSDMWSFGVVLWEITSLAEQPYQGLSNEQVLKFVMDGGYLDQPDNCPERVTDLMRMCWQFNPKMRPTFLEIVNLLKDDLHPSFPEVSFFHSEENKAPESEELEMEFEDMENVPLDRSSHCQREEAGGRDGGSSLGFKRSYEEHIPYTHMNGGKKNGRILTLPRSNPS

Take `CCCC(=O)Oc1ccc2[nH]c(C(=O)c3cc4ccccc4[nH]3)cc2c1`: the residual activity in [1] was determined as 63%; in experiment [2], 59%; in experiment [3], 79%; in [4], 93%; in experiment [5], 93%; in [6], 90%. Besides, the residual activity in experiment [7] amounted to 104%; in experiment [8], 100%; in experiment [9] it was 93%; in experiment [10] it was 107%.
